Measurements taken from PubChem BioAssay AID720555 (National Center for Advancing Translational Sciences (NCATS), 2013).
Results filed as inconclusive are left out. Calls of active or inactive are those of the source. Calls come from the whole dose curve; as a rule, active = well fitted inhibition curve with a large enough effect; inconclusive = small, poorly fitted or top-dose-only effect; inactive = no such curve, though single readings can be large or run the other way.

target: RecQ-like DNA helicase BLM (Homo sapiens) (UniProt P54132); assay: qHTS for Inhibitors of Bloom's syndrome helicase (BLM): Helicase DNA unwinding fluorescent orthogonal confirmatory assay for SAR; details: fluorescence, orthogonal confirmation
Description: Human RecQ DNA helicases participate in maintenance of genome stability and DNA repair. While other types of helicases have been explored as targets for drug development, members of the RecQ family have remained less well characterized. Mutations of the Bloom helicase gene have been associated with the rare human genetic disease called Bloom syndrome. […] Moreover, identified inhibitors can be used in cells and animal models to examine the consequences of inhibition on the survival of cancer cells where it has been shown that BLM plays an important role.
A fluorescence-based, biochemical assay in 1536 well format was developed to evaluate inhibition of BLM DNA unwinding activity. This assay was used to screen the MLPCN library. The resulting compounds were subjected to orthogonal and secondary biochemical assays to triage the initial hits, to classify compounds based on mode of action and to derive structure activity relationships (SARs) of candidate effectors. The data herein is the result of the Helicase DNA unwinding fluorescent orthogonal confirmatory assay. This fluorescent-based assay employs a purified BLM enzyme and utilizes gel electrophoresis to monitor the helicase-mediated unwinding of a fluorescently-labeled DNA substrate. For this assay decrease in the single-stranded DNA product band on the gel = inhibition of the BLM helicase activity. Inhibition is the desired outcome for this assay.
NIH Chemical Genomics Center [NCGC]
NIH Molecular Libraries Probe Centers Network [MLPCN]
Assay Submitter (PI): Opher Gileadi, Structural Genomics Consortium, University of Oxford, UK
Unwinding assay for the BLM helicase was carried out in a reaction buffer containing 50 mM Tris-HCl pH 7.5, 50mM NaCl, 2mM MgCl2, 2mM ATP, 1mM DTT, and 0.1 mg/ml BSA. Optimal substrate and enzyme concentrations as well as reaction times were determined experimentally. All reactions were performed at room temperature and terminated by the addition of loading buffer containing 20mM EDTA and 2.5% bromophenol blue. […] Substrate and product bands were quantified using ImageJ. […]

Chain of RecQ-like DNA helicase BLM (Homo sapiens) (P54132 whole entry, looked up): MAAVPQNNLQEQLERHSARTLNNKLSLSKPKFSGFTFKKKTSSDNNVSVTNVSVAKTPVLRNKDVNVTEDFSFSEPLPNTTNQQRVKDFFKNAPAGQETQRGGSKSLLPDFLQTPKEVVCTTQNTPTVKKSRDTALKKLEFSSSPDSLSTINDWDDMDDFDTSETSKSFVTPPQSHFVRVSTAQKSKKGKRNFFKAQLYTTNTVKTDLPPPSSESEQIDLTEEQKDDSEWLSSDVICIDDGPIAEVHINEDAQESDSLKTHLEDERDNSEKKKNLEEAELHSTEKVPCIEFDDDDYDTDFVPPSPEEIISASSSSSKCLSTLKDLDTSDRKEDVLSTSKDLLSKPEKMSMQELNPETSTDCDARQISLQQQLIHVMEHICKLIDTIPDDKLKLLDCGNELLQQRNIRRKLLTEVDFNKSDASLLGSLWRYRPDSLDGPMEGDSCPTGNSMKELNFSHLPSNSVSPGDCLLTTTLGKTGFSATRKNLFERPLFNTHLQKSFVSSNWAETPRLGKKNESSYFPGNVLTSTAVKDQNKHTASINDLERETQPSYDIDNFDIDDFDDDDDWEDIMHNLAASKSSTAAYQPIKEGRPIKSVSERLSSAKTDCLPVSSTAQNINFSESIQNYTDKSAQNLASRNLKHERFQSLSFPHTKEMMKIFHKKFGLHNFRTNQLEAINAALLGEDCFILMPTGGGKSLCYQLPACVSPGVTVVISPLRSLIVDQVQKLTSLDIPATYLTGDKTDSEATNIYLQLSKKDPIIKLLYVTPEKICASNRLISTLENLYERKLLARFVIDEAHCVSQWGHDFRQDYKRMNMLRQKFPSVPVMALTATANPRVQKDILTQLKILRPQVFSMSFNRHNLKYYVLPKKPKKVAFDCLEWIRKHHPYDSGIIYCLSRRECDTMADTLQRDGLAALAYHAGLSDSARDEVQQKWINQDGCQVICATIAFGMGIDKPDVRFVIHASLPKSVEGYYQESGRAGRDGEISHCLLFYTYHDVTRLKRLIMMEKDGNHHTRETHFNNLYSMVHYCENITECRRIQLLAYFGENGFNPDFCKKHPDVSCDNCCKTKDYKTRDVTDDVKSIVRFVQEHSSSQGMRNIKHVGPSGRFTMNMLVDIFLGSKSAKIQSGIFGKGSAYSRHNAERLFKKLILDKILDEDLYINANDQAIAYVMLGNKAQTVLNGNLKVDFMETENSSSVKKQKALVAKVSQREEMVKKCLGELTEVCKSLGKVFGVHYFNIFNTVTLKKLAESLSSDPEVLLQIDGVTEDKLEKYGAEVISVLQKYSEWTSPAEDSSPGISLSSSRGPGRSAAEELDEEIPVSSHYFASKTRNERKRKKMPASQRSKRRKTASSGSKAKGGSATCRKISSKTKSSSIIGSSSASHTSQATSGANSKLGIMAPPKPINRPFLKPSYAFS

| Structure (SMILES) | Potency |
| --- | --- |
| N#Cc1ccc(NC(=O)Nc2nnc(-c3ccncc3)s2)cc1Cl | 1.58 µM (active) |
| N#Cc1ccc(NC(=O)Nc2nnc(-c3ccncc3)s2)cc1C(F)(F)F | 5.62 µM (active) |
| N#Cc1ccc(NC(=O)Nc2nnc(-c3ccncc3)s2)cc1Br | 1.12 µM (active) |
